Shown is part of a subset that was picked to be rich in hits.
GC-A act: GC-A (human) enzyme activation. activation, % at 10 µM. HEK293 GC-A cells, cGMP TR-FRET, EC30 ANP; 0% at EC30 ANP, 100% saturating ANP. AID 1671463. P16066. 370,000 compounds, 0.14% hits; in the data active means activation above about 40%
GC-B act: GC-B (human) receptor activation | 370,000 compounds, 0.11% hits | AID 1920062 | HEK293-GC-B cells, CNP EC30, cGMP TR-FRET; 0% at EC30 CNP, 100% saturating CNP | P20594 | activation, % at 10 µM;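 active means activation at 10 µM reaching about 35% in either raw or pattern-adjusted values, limit read from the data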
HDAC3 inh: blocks human histone deacetylase 3. inhibition, % at 8.3 µM. recombinant HDAC3, fluorogenic peptide/trypsin coupled, fluorescence. 320,000 compounds, 0.15% hits. O15379; in the data active means inhibition above about 26%, passing the limit was not always enough; inconclusive means no clear call, values can overlap the other calls
ALR H2O2 inh: blocks human ALR sulfhydryl oxidase activity; 290,000 compounds, 3.8% hits; AID 485317; purified ALR, DTT oxidation, H2O2 HRP-luminol luminescence; inhibition, % (test concentration not listed); P55789;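 active means mean replicate inhibition above about 79%, with every replicate also reaching it, limit read from the data; inconclusive means only one of the two criteria met; inactive means mean below limit and not every replicate reaching it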
* hit, by the source's call; ? = inconclusive; . = no result given; ! = not active in a repeat.

SMILES	GC-A act	GC-B act	HDAC3 inh	ALR H2O2 inh
COc1ccc(N2CCN(CC(O)COC(c3ccc(F)cc3)c3ccc(F)cc3)CC2)cc1 (centres undefined)	0	-1	12	23
CC(C)C[C@H](NC1(C(=O)NC2CCCCC2)CCN(C)CC1)C(=O)NCC(c1ccccc1)c1ccccc1	-8	-10	.	.
CCOC(=O)NC(=O)/C(C#N)=N\Nc1cccc(OC)c1	-1	2	6	98*
CCCOC1CCCN(Cc2nc(-c3ccc(C(=O)OC)cc3)no2)C1 (centres undefined)	3	-1	-2	1
CCCC(=O)n1nc(-c2ccc(C)cc2)nc1NCc1ccco1	-4	-5	2	90*
O=C(CSc1ncnc2c1oc1ccccc12)Nc1nc2ccccc2s1	-2	1	-8	96*
COc1cc(/C=N/NC(=O)c2ccc(COc3cc(C)ccc3C(C)C)cc2)cc(OC)c1O	-10	-4	7	.
CCN=c1scc(-c2ccc3c(c2)NC(=O)CO3)n1N=C1CCCC1	0	0	9	91*
O=S1(=O)c2ccc(Br)cc2OC[C@@H](Cc2ccccc2)N1Cc1cn(CCC2OCCCO2)nn1	2	1	.	.
Cc1cc(C(=O)Cn2ncc(Cl)c(Cl)c2=O)c(C)n1CC(F)(F)F	45*	56*	3	27
Cc1c(O)ccc2c(CN(C)Cc3ccccc3)cc(=O)oc12	7	5	-25	86*
C=CCc1cc(OC)ccc1OCC(O)CN1CCN(c2ccc(OC)cc2)CC1 (centres undefined)	-4	5	6	79*!
COCCN(Cc1cc2cc3c(cc2nc1Cl)OCO3)C(=O)c1ccc(C)cc1	-21	-9	5	-6
O=C(NCCN1CCC(n2c(=O)[nH]c3ccccc32)CC1)c1ccc(F)cc1Cl	5	0	.	.
O=C(O)c1ccc(-c2nc(-c3ccccc3)c(-c3ccccc3)[nH]2)cc1	1	4	-379	98*
CCN(CC)c1ccc(/C=N/NC(=O)CC(C)C)cc1	-2	2	-4	99*
COc1cc(NC(=O)CSc2nc(C)cc(=O)[nH]2)cc(OC)c1	-4	5	.	.
Fc1ccc(CNc2ccc(N3CCN(Cc4ccccc4)CC3)cc2)cc1	5	1	2	89*
CCCn1nc([N+](=O)[O-])c(C(C#N)c2nc3ccccc3s2)c(Cl)c1=O (centres undefined)	3	2	5	97*
Cc1ccc(CN2CCN(/N=C/c3ccc(O)c(O)c3)CC2)cc1	3	-1	-3	79*
COc1cc(OC)c(-c2c3cc(O)c(=O)cc-3oc3cc(O)c(O)cc23)cc1OC	-1	-7	3	?
COc1cccc(/C=N/NC(=O)CSCC(=O)Nc2ccccc2)c1O	-6	-3	1	91*
CCCC(=O)n1nc(-c2ccco2)nc1N	-2	7	40*	7
CCCc1c(O)nc(SCCN(CC)CC)n(C(=O)c2ccccc2)c1=O	-3	-1	12	98*
CCN(CC)c1ccc(NC(=O)CCS(=O)(=O)c2cccc3nsnc23)c(C)c1	-4	-2	-10	99*
SMILES	GC-A act	GC-B act	HDAC3 inh	ALR H2O2 inh
Clc1cccc(CSc2ccc(-c3ccco3)nn2)c1	-5	-3	-3	98*
Cn1c(SCc2ccc([N+](=O)[O-])cc2)nc2c(c1=O)SCC2	2	0	2	99*
COC(=O)c1ccc2nc(-c3cccc(Br)c3)c(Cc3cccc(Cl)c3)n2c1	-3	10	.	.
COc1cccc(OC)c1-c1nn2c(-c3ccco3)nnc2s1	-5	-1	-4	-4
O=C(CC(c1ccccc1)c1ccccc1)Nc1ccc(O)cc1	1	-2	0	99*
O=c1cc(CSc2ccc(Cl)cc2)[nH]c2[nH]n(-c3ccccc3)c(=O)c12	0	10	4	85*
Cc1[nH]oc(=O)c1N=Nc1ccccc1	-2	2	1	3
CCOC(=O)c1c(C)n(CCOc2ccccc2)c2ccc(O)cc12	56*	-1	-12	-10
N#CC1=C(N)NC(SCC(=O)Nc2ccc(Br)cc2)=C(C#N)C12CCCCC2	-4	1	18	97*
Cc1ccc(CNS(=O)(=O)c2c(C(=O)N3CCCCC3)c(C)n(C)c2C)cc1	-1	-4	-6	4
COc1cccc(CNCc2ccco2)c1O	2	4	.	.
CCc1ccc(S(=O)(=O)Nc2ccc(N3CCN(C)CC3)cc2)cc1	0	-7	3	45
c1ccc(CN2CCN(c3ncnc4c3[nH]c3ccccc34)CC2)cc1	-5	-6	-19	95*
N#Cc1c(-c2ccccc2)nc(SCC(=O)Nc2nnc(C(F)(F)F)s2)[nH]c1=O	7	1	3	15
COc1ccc(S(=O)(=O)N(C)C[C@@H]2Oc3c(NC(=O)Nc4cccc5ccccc45)cccc3C(=O)N([C@@H](C)CO)C[C@H]2C)cc1	-2	-1	.	.
O=C(O)/C=C/C(=O)Nc1cccnc1	2	4	-5	-5
CC(C(=O)NC(=O)NC1CCCCC1)N1CCN(c2ccc(O)cc2)CC1 (centres undefined)	-1	2	5	99*
CN(C)c1ccc(C(=O)n2nnc3ccccc32)cc1	6	3	91*	4
COC(=O)c1ccc2nc(-c3ccccc3)c(Cc3ccccc3)n2c1	20	27	.	.
Cc1ccccc1C(=O)Nc1ccc(N2CCCC2)cc1	0	2	-5	92*
Cc1cc(C(=O)CSc2nnnn2-c2ccccc2)c(C)n1CCc1ccccc1	-1	4	1	-3
C/C=C/C=C\C(=O)Nc1cccc(C2=NOC3(C2)C[C@@H](C(N)=O)N(C(=O)c2cc([N+](=O)[O-])cc([N+](=O)[O-])c2)C3)c1 (some centres undefined)	-1	4	2	-18
O=S(=O)(c1ccccc1)N1N=C(c2ccc(O)cc2)CC1c1ccco1 (centres undefined)	-11	-8	4	100*
O=C(O)CNS(=O)(=O)c1ccc(C2CCCCC2)cc1	-2	1	-1	11
COc1ccc(/C=N\NC(=O)C2COc3ccccc3O2)cc1O (centres undefined)	0	-4	.	99*
SMILES	GC-A act	GC-B act	HDAC3 inh	ALR H2O2 inh
COc1cccc(C(=O)n2c(SC)nc3cc4c(cc32)OCCO4)c1	5	-4	92*	58
CCN(C(=O)CSc1nc(-c2ccccc2)c(-c2ccccc2)[nH]1)C1CCS(=O)(=O)C1 (centres undefined)	2	2	-7	99*
CCOc1ccc(NCc2cccn2-c2nnc(N3CCC(C(=O)NCCCN4CCCCC4CC)CC3)s2)cc1 (centres undefined)	-3	-2	8	99*
CC(C)C(=O)Nc1ccc(-c2nc3ccccc3c(=O)o2)cc1	3	-2	56*	.
C/C(=N\NC(=O)c1csc2ccccc12)c1ccc(O)cc1	9	-8	-3	100*
COc1ccc(NC2CCCN(C(=O)COc3ccc(C(C)=O)cc3)C2)cc1 (centres undefined)	-3	-7	.	.

Assay outcomes as filed in PubChem.
